Shown are actives, neighbours in structure and some others; about 3.4% of the full set was active somewhere.
TEAD-YAP block – TEAD-YAP interaction inhibition, primary screen, TEAD-YAP interaction inhibitor project, luminescence, HEK-TIYL cells | TEAD-Gal4/YAP UAS-luciferase luminescence | inhibition, % at 9.12 µM | actives 1.4% (n = 640,000) | AID 1259422, 2018; in the data active = inhibition above about 32%;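 also: 0% = median of test compound wells and 100% = reference inhibitor wells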
MITF inh – MITF inhibitors, primary screen, biochemical, AlphaScreen, human. AID 1259374, 2018. AlphaScreen MITF homodimerization, bead proximity signal. Microphthalmia-associated transcription factor (Homo sapiens), O75030. inhibition, % at 2.6 µM. actives 0.91% (n = 650,000); in the data active = inhibition above about 50%;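 also: 0% = vehicle wells with protein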
GPR151 ag – activators of human GPR151, primary screen, cell-based, PathHunter beta-arrestin, luminescence. PathHunter beta-arrestin GPR151 cells. activation, % at 11.2 µM. actives 1% (n = 650,000). AID 1508602, 2020; in the data active = activation above about 4.9%;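 also: 0% = median of compound wells and 100% = cells with positive control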
Target sequence (Q8TDV0 whole entry, looked up): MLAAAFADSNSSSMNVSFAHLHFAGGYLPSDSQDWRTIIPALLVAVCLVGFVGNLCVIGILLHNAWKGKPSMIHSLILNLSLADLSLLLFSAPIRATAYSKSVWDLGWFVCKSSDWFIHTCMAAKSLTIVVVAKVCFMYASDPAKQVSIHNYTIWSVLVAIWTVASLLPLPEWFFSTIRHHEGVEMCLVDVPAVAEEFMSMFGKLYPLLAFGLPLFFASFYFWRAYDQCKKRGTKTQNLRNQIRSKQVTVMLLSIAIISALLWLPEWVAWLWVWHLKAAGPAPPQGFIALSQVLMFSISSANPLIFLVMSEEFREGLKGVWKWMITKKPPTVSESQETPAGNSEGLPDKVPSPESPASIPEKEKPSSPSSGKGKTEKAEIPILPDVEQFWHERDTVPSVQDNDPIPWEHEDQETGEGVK
FBW7 activator – FBW7 E3 ligase activators, primary screen, biochemical, AlphaScreen, human; actives 0.13% (n = 650,000); AlphaScreen FBW7–phospho-cyclin E peptide binding, activator screen; F-box/WD repeat-containing protein 7 (Homo sapiens), Q969H0; normalized activity (activation), % at 26.1 µM; in the data active = normalized activity above about 1.9%;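 also: purified mutant Fbw7 with reduced substrate affinity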
MITF inh conf – MITF inhibitors, retest of hits, confirmation, biochemical, AlphaScreen, triplicate; AID 1259372, 2018; shares compounds with MITF inh; inhibition, % at 2.6 µM; AlphaScreen MITF homodimerization, biotin/His-MITF beads; actives 16% (n = 4,700);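 active = inhibition above a cutoff derived from the DMSO control wells, cut at about 28% in these data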;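 also: 0% = MITF dimer wells with DMSO only; inhibitors lower the bead chemiluminescence by keeping MITF from dimerizing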
AS interf ctr – AlphaScreen optical interference compounds, counter-screen for MITF inhibitor project, biochemical, triplicate. shares compounds with MITF inh. inhibition, % at 2.6 µM. LysRS AlphaScreen counterscreen, signal interference. actives 7.6% (n = 4,700). AID 1259376, 2018;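 active = inhibition above a cutoff derived from the DMSO control wells, cut at about 30% in these data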
* hit, by the source's call; nt = no result shown.

SMILES | TEAD-YAP block | MITF inh | GPR151 ag | FBW7 activator | MITF inh conf | AS interf ctr
Oc1ccc(-c2nc3ccc(Br)cn3c2NCC2CCCO2)c(O)c1 (stereo not drawn) | -5 | 10 | 0 | 0 | nt | nt
CC(C)OCCCNC(=O)C1CC(Cc2ccc(F)cc2)=NO1 (stereo not drawn) | -12 | 53* | 1 | 0 | 23 | 12
CN1CCN(Cc2coc3c(Cl)cc(Cl)cc3c2=O)CC1 | -3 | 64* | 1 | 0 | 0 | 1
COc1ccc(Br)cc1CN1CCCC(C(=O)N2CCCC2)C1 (stereo not drawn) | 0 | 79* | 1 | 0 | -3 | 15
COc1ccc2c(c1)C(C)CC(C)(C)N2C(=O)CNCc1ccco1 (stereo not drawn) | -5 | 57* | 0 | 0 | 12 | 10
NC12CC3CC(C1)CC(N)(C3)C2 | -5 | 6 | 1 | 0 | nt | nt
Cc1cc(NCc2cccnc2)ccc1Br | -6 | 9 | 1 | 0 | nt | nt
Cc1ccc(OCCN2CCNCC2)c([N+](=O)[O-])c1 | -20 | 50 | 0 | 0 | nt | nt
O=C(Nc1ccccn1)C1(c2cccs2)CCOCC1 | 6 | 14 | 1 | 0 | nt | nt
COc1ccccc1CN1CCN(C(=O)c2ccncc2)CC1 | 1 | 65* | -1 | 0 | -9 | -4
COc1ccc(C(=O)N2CCN(Cc3ccc4ccccc4c3)CC2)cc1OC | 38* | 70* | 0 | 0 | 12 | 22
Cc1cccc(NS(=O)(=O)c2nnc(NC(=O)c3ccccc3F)s2)c1 | -3 | -5 | -2 | 0 | nt | nt
CCOC(=O)c1[nH]c(C)c(C(=O)NCCCOC)c1C | -9 | -3 | 2 | 0 | nt | nt
Cc1ccc(COc2ccc3c4c(c(=O)oc3c2)CCCC4)cc1 | -19 | 10 | -1 | 0 | nt | nt
CCOc1ccc(C(=O)CCNCCC(=O)O)cc1 | 1 | 6 | 0 | 0 | nt | nt
CN(C)CC(C)(C)CNCC(=O)Nc1ccc(OC(F)(F)F)cc1 | 11 | 55* | 1 | 0 | 2 | 7
Cc1ccc(S(=O)(=O)Nn2c(SCC(=O)Nc3nccs3)nc3ccccc3c2=O)cc1 | -5 | -21 | 0 | 0 | nt | nt
CC1CN(C2CCN(S(=O)(=O)c3ccc(F)cc3)CC2)CC(C)O1 (stereo not drawn) | 1 | 57* | 0 | 1 | 0 | 0
CC(=O)c1ccc(N2CCN(Cc3cccs3)CC2)cc1 | -19 | 56* | 0 | 0 | 5 | 0
CCCCCC1CCC(c2ccc(C(=O)Nc3nnc(SCC)s3)cc2)CC1 (stereo not drawn) | -4 | 0 | 0 | 0 | nt | nt
CCOC(=O)/C(C#N)=C/c1ccc(OC(=O)c2ccccn2)cc1 | 17 | 61* | -3 | -1 | 26 | 54*
CCN(CC(=O)Nc1ccccc1C(F)(F)F)CC(=O)NC1CCCc2ccccc21 (stereo not drawn) | -6 | 81* | -1 | 0 | 1 | 3
Cc1ccc(CNC(=O)C2Sc3nnc(C)n3NC2c2ccc(Cl)cc2)cc1 (stereo not drawn) | -6 | -4 | -1 | 0 | nt | nt
Cc1ccc(Cl)cc1NS(=O)(=O)c1c[nH]c2ccc([N+](=O)[O-])cc12 | -11 | -3 | 0 | 0 | nt | nt
CCCCNS(=O)(=O)c1ccc(S(=O)(=O)NC(C)c2cccs2)cc1 (stereo not drawn) | 4 | 56* | 1 | 0 | 6 | 6
SMILES | TEAD-YAP block | MITF inh | GPR151 ag | FBW7 activator | MITF inh conf | AS interf ctr
CCOc1ccccc1-n1c(SCc2ccccc2C)nc2[nH]ncc2c1=O | -16 | 8 | 1 | 0 | nt | nt
CCCNC(=O)Nc1ccc(Cl)c(C(=O)O)c1 | 2 | 64* | 0 | 0 | -16 | -8
Nc1cc(=O)[nH]c(SCc2ccccc2CSc2nc(N)cc(=O)[nH]2)n1 | -2 | 4 | 1 | 0 | nt | nt
CC(C)(C)OC(=O)NCCCC1=CC2=CC(=O)C(C)(OC(=O)CCc3ccccc3)C(=O)C2=CO1 (stereo not drawn) | nt | -2 | 2 | 0 | nt | nt
CN1CCN(c2ccc(CNc3ccc4ncc(-c5ccc(C#N)cc5)n4n3)cc2)CC1 | -9 | -2 | 2 | 0 | nt | nt
CCc1cccc(OCC(O)CNCc2cccnc2)c1 (stereo not drawn) | 3 | 76* | 1 | 0 | -14 | 18
Oc1ccc(CN2CCOCC2)c2cccnc12 | 67* | 91* | 0 | 0 | 99* | 99*
Nc1ccc(O)c(-c2nc3cc(N)ccc3o2)c1 | -24 | 6 | -6 | 0 | nt | nt
O=CNNC(=O)c1ccccc1Cl | 5 | 4 | 0 | 0 | nt | nt
